Results taken from the OligoGym collection.

biological target: C5AR1; assay: pooled miR-30 sensor sort-seq; sequence = guide strand; settings: shRNA
Note: reference of the scale not given here.

Question: With TTAAACACCAGCAGAAAGCGGT as the sequence, how does the sensor-assay potency score (higher = more potent) read?
Answer: -0.159

Question: Which sensor-assay potency score (higher = more potent) does the source give for TTGAGGTCCAGGGTATCCTTGT here?
Answer: -0.809

Question: With TGAAAGTGTAACAAATCGTGAG as the sequence, how does the sensor-assay potency score (higher = more potent) read?
Answer: 0.282

Question: For TAGAAGTTTTATCCACAGGGGT, which sensor-assay potency score (higher = more potent) is on record?
Answer: -0.173

Question: TTCAGTCAACACGTTCCGGAGG was tested. Which sensor-assay potency score (higher = more potent) did it give?
Answer: -1.26

Question: With TTCAGCAGCAGGAAGGTGGGTG as the sequence, how does the sensor-assay potency score (higher = more potent) read?
Answer: 0.301

Question: For TAAGGTAACACCATCCCACGAA, which sensor-assay potency score (higher = more potent) is on record?
Answer: 0.399

Question: How did the sensor-assay potency score (higher = more potent) turn out when TTTGTCGTGGCTGTAGTCCACG was run?
Answer: -0.519

Question: With TCTTCAGTCAACACGTTCCGGA as the sequence, how does the sensor-assay potency score (higher = more potent) read?
Answer: -0.631

Question: With ATAGTGTCCACTGTGGAGCGCG as the sequence, how does the sensor-assay potency score (higher = more potent) read?
Answer: -0.598

Question: With TTGAGTGTCTTGGTGGACCGCG as the sequence, how does the sensor-assay potency score (higher = more potent) read?
Answer: 0.0393

Question: Which sensor-assay potency score (higher = more potent) does the source give for TACATATTTTCCAACTTGCCAT here?
Answer: -0.462

Question: How did the sensor-assay potency score (higher = more potent) turn out when TACTCCTCCCGGACCACCCGGT was run?
Answer: -0.108

Question: Which sensor-assay potency score (higher = more potent) does the source give for TTTTAAGCGAGAATCTTTCTAC here?
Answer: 0.0632

Question: Which sensor-assay potency score (higher = more potent) does the source give for TTCTACTTGTCTGTATTCTGAG here?
Answer: 0.386

biological target: C5orf51; assay: as above; settings: shRNA

Question: For AAAATCTTCATCTACTAGCTTG, which sensor-assay potency score (higher = more potent) is on record?
Answer: -0.0873

Question: With TTGATGGATTTGAACATTCTTT as the sequence, how does the sensor-assay potency score (higher = more potent) read?
Answer: -0.74

Question: With TATCTTAATGTAATACCGCTGT as the sequence, how does the sensor-assay potency score (higher = more potent) read?
Answer: -0.406

Question: For TAGAACATGATTACACAGGATG, which sensor-assay potency score (higher = more potent) is on record?
Answer: -0.681

Question: Which sensor-assay potency score (higher = more potent) does the source give for TTATTAGTGACATAACATCTGT here?
Answer: -0.587

Question: How did the sensor-assay potency score (higher = more potent) turn out when TTGTATTCCATTCTTGTTCTTT was run?
Answer: -0.072

Question: For TATTAGTGACATAACATCTGTA, which sensor-assay potency score (higher = more potent) is on record?
Answer: 0.937

Question: For TTAACTAAGTCTAAAAGCCTAG, which sensor-assay potency score (higher = more potent) is on record?
Answer: -0.498

Question: For TTCAATATCAGAACTTCTGTAA, which sensor-assay potency score (higher = more potent) is on record?
Answer: 0.18

Question: For TTAACTGGATAGGACATCGATA, which sensor-assay potency score (higher = more potent) is on record?
Answer: -1.18

Question: With TTTATCTTCATTACTCACTTGA as the sequence, how does the sensor-assay potency score (higher = more potent) read?
Answer: 1.06

Question: Which sensor-assay potency score (higher = more potent) does the source give for TTTAGCTGTGTCTAGATCTTGG here?
Answer: 0.753

biological target: C5orf56; assay: as above; settings: shRNA

Question: With AAAGGAGACATTTCTTTCCAGA as the sequence, how does the sensor-assay potency score (higher = more potent) read?
Answer: -0.416

Question: TTGATGACGAGGAAAAAGGAGA was tested. Which sensor-assay potency score (higher = more potent) did it give?
Answer: -0.938

Question: TTTGAAGATTCCCTTGGTGTGT was tested. Which sensor-assay potency score (higher = more potent) did it give?
Answer: -0.413

Question: TTATAAGCTGCATGAGAGCAGG was tested. Which sensor-assay potency score (higher = more potent) did it give?
Answer: -0.803

Question: For TCCAATAGGCTACAAACTCTGG, which sensor-assay potency score (higher = more potent) is on record?
Answer: -1.19

Question: For TTCACTGCTGCATTGCTGCCAT, which sensor-assay potency score (higher = more potent) is on record?
Answer: -0.146

Question: For TTGAAGATTCCCTTGGTGTGTT, which sensor-assay potency score (higher = more potent) is on record?
Answer: 0.717

Question: How did the sensor-assay potency score (higher = more potent) turn out when TTTCTTTCCAGAATCTTGGCTG was run?
Answer: 0.311

Question: With TTGTTCACTGCTGCATTGCTGC as the sequence, how does the sensor-assay potency score (higher = more potent) read?
Answer: -0.868

Question: TTCTTTCCAGAATCTTGGCTGT was tested. Which sensor-assay potency score (higher = more potent) did it give?
Answer: 0.101

Question: With AATCTTGGCTGTAAGCAGCAGA as the sequence, how does the sensor-assay potency score (higher = more potent) read?
Answer: -0.53

Question: With AACACTTGCTGAATAAATGAGT as the sequence, how does the sensor-assay potency score (higher = more potent) read?
Answer: -0.962
